Columns and labels:
[1] = molecular target: T1, Tyrosine-protein kinase ITK/TSK (Homo sapiens) (UniProt Q08881); settings: at 10 µM
T1 sequence (whole entry): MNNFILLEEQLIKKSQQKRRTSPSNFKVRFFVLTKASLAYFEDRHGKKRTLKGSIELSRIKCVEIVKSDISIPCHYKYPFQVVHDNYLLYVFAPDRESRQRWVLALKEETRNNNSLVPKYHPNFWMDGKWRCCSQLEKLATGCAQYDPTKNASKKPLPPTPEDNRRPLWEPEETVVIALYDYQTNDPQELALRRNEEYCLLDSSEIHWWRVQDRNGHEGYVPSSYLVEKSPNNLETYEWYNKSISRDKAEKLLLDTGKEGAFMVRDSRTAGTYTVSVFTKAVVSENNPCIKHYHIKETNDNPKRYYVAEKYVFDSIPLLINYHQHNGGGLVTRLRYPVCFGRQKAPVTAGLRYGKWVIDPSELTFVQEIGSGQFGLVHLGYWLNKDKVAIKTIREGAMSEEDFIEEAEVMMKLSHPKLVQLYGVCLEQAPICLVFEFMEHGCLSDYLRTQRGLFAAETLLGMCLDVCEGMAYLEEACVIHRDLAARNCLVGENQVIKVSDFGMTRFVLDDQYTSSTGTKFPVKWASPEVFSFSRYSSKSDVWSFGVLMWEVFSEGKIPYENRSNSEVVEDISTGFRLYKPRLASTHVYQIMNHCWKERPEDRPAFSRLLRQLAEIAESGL

[2] = molecular target: Tyrosine-protein kinase JAK2 (Homo sapiens) (UniProt O60674); settings: at 1 µM
Chain of Tyrosine-protein kinase JAK2 (Homo sapiens) (O60674 whole entry): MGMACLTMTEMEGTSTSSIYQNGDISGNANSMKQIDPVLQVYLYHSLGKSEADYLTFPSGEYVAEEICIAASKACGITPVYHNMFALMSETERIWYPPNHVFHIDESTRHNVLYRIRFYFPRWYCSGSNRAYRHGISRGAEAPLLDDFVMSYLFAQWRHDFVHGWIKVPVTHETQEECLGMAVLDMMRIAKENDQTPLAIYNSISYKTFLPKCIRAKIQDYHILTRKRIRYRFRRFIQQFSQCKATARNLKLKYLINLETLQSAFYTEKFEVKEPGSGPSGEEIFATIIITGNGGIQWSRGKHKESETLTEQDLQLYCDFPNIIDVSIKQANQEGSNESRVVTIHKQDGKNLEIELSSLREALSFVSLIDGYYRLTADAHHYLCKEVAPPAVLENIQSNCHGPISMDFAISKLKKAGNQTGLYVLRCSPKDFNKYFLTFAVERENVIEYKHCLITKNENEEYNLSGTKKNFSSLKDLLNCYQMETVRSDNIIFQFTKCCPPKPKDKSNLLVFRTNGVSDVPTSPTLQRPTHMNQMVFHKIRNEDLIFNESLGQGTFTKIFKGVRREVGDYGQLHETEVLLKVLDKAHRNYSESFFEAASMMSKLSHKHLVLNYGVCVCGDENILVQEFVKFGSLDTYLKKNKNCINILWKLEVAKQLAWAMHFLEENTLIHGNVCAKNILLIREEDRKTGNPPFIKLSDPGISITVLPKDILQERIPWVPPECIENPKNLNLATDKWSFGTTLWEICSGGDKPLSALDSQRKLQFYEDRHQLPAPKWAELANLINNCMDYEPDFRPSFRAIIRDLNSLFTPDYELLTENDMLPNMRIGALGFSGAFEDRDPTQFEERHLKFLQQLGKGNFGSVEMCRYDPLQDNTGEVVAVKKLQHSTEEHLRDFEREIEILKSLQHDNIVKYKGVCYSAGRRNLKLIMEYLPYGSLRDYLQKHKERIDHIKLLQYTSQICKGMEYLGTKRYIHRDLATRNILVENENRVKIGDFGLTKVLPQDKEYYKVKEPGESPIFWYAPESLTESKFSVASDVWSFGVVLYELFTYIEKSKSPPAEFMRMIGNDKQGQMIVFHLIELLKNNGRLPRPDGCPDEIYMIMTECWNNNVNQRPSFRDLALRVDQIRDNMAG

[3] = molecular target: Tyrosine-protein kinase JAK2 (Homo sapiens) (UniProt O60674); settings: at 10 µM
[4] = molecular target: T2, Tyrosine-protein kinase JAK3 (Homo sapiens) (UniProt P52333); settings: at 1 µM
T2 sequence (whole entry): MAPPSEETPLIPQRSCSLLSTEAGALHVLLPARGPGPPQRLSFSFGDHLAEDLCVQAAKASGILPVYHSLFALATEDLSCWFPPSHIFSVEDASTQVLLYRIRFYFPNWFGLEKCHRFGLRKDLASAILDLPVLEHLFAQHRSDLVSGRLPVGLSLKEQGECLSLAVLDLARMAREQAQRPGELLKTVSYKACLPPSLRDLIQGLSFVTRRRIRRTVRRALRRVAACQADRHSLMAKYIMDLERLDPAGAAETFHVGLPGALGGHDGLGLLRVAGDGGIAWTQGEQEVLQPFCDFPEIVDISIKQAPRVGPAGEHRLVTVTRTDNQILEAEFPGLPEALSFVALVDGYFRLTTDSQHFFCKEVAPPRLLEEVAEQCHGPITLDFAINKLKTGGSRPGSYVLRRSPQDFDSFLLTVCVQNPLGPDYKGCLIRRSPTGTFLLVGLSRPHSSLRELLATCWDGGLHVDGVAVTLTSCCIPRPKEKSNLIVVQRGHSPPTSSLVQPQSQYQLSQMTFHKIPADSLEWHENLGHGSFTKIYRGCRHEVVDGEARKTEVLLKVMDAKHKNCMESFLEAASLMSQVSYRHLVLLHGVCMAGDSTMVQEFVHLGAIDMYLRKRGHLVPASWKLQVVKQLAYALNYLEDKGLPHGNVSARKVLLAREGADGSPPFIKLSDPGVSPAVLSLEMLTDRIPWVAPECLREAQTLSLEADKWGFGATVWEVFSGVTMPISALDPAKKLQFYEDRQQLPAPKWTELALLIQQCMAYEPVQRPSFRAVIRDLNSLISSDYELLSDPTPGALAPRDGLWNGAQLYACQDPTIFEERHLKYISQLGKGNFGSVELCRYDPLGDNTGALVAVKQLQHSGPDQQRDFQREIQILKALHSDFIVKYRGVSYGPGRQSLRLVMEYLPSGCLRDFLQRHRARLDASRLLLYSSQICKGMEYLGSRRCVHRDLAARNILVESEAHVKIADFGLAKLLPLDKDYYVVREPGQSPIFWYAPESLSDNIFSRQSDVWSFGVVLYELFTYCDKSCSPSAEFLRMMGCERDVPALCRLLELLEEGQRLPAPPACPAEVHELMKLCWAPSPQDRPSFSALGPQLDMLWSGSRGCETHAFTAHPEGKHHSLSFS

[5] = molecular target: T2, Tyrosine-protein kinase JAK3 (Homo sapiens); settings: at 10 µM
[6] = molecular target: Mitogen-activated protein kinase 8 (Homo sapiens) (UniProt P45983); settings: at 1 µM
[7] = molecular target: Mitogen-activated protein kinase 8 (Homo sapiens) (UniProt P45983); settings: at 10 µM
[8] = molecular target: Mitogen-activated protein kinase 9 (Homo sapiens) (UniProt P45984); settings: at 1 µM
[9] = molecular target: Mitogen-activated protein kinase 9 (Homo sapiens) (UniProt P45984); settings: at 10 µM
[10] = molecular target: Mitogen-activated protein kinase 10 (Homo sapiens) (UniProt P53779); settings: at 1 µM
Chain of Mitogen-activated protein kinase 10 (Homo sapiens) (P53779 whole entry): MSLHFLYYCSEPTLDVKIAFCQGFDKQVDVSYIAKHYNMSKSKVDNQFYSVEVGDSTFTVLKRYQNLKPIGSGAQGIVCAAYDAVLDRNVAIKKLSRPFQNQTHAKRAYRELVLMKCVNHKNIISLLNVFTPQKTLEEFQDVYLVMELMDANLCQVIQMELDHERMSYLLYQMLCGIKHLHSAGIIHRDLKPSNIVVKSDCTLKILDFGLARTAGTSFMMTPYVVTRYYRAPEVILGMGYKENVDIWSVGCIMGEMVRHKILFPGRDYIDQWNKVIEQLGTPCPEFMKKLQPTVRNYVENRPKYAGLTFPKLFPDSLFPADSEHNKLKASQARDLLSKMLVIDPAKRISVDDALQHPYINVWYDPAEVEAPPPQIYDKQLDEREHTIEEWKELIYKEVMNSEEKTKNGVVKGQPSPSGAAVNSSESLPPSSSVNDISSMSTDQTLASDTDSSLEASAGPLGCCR

[11] = molecular target: Mitogen-activated protein kinase 10 (Homo sapiens) (UniProt P53779); settings: at 10 µM
[12] = molecular target: Vascular endothelial growth factor receptor 2 (Homo sapiens) (UniProt P35968); settings: at 1 µM
Chain of Vascular endothelial growth factor receptor 2 (Homo sapiens) (P35968 whole entry, the tested form may be a part): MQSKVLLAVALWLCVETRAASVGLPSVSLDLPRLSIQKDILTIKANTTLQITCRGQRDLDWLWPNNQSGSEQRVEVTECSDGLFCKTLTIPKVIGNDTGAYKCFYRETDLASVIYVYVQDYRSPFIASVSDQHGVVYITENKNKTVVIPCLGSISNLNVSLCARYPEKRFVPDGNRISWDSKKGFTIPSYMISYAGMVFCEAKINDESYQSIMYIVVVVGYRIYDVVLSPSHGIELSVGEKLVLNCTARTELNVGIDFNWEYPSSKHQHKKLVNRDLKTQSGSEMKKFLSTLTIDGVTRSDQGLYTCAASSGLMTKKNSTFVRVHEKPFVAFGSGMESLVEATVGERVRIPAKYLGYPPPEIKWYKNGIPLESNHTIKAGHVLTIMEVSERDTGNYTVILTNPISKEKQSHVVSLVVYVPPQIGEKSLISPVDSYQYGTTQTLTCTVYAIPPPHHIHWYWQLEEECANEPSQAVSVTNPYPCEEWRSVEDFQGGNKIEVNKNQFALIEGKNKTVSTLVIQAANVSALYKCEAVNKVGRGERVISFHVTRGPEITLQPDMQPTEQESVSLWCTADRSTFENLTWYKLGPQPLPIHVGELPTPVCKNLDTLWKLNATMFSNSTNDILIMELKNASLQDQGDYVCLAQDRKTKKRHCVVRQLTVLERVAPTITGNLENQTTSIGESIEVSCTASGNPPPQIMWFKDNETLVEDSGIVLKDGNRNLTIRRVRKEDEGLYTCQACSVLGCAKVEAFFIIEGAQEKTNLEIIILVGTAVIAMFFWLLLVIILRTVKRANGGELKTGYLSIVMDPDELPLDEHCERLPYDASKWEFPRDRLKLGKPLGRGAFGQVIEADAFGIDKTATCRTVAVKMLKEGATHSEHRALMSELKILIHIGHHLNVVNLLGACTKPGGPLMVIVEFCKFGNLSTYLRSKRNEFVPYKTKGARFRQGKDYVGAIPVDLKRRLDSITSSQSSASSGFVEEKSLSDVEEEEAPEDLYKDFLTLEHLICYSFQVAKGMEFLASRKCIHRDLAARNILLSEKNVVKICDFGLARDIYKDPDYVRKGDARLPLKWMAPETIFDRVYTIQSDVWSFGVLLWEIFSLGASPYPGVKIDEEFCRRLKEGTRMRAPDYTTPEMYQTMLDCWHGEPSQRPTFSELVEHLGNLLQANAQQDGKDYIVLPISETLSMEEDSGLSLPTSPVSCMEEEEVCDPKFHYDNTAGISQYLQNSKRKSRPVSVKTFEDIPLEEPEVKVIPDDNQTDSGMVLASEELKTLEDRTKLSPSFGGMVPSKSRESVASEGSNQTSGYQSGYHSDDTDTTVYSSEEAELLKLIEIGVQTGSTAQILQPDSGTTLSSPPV

[13] = molecular target: Vascular endothelial growth factor receptor 2 (Homo sapiens) (UniProt P35968); settings: at 10 µM
[14] = molecular target: LIM domain kinase 1 (Homo sapiens) (UniProt P53667); settings: at 1 µM
Chain of LIM domain kinase 1 (Homo sapiens) (P53667 whole entry, looked up, the tested form may be a part): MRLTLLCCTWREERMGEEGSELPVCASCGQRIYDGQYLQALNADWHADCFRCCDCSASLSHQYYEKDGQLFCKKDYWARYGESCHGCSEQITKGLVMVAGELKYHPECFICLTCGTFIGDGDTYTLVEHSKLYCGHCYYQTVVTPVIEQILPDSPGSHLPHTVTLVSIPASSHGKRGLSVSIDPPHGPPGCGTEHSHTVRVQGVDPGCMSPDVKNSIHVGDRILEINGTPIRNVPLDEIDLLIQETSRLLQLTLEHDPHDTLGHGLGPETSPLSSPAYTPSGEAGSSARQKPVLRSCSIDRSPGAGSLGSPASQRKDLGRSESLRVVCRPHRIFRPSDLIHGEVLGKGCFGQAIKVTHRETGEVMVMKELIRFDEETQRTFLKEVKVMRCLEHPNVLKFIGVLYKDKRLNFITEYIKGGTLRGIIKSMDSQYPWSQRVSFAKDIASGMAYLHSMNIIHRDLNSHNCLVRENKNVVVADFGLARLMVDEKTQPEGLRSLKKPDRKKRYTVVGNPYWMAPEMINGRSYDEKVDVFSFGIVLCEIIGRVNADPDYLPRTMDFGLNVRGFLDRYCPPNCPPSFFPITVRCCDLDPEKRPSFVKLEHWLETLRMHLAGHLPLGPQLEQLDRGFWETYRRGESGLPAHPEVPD

[15] = molecular target: LIM domain kinase 1 (Homo sapiens) (UniProt P53667); settings: at 10 µM
[16] = molecular target: T3, Serine/threonine-protein kinase STK11 (Homo sapiens) (UniProt Q15831); settings: at 1 µM
T3 sequence (whole entry): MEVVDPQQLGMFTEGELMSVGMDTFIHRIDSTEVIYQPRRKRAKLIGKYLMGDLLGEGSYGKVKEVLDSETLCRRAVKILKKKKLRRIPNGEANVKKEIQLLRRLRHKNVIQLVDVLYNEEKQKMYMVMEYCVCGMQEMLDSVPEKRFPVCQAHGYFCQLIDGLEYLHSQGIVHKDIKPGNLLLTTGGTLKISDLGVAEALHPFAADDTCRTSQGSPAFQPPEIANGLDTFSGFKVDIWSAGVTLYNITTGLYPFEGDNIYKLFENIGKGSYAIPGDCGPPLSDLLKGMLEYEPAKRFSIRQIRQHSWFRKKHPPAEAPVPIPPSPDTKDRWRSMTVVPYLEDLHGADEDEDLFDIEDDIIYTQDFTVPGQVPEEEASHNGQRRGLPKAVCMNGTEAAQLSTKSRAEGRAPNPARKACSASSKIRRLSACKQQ

[17] = molecular target: T3, Serine/threonine-protein kinase STK11 (Homo sapiens); settings: at 10 µM
[18] = molecular target: Serine/threonine-protein kinase 10 (Homo sapiens) (UniProt O94804); settings: at 1 µM
Chain of Serine/threonine-protein kinase 10 (Homo sapiens) (O94804 whole entry, looked up): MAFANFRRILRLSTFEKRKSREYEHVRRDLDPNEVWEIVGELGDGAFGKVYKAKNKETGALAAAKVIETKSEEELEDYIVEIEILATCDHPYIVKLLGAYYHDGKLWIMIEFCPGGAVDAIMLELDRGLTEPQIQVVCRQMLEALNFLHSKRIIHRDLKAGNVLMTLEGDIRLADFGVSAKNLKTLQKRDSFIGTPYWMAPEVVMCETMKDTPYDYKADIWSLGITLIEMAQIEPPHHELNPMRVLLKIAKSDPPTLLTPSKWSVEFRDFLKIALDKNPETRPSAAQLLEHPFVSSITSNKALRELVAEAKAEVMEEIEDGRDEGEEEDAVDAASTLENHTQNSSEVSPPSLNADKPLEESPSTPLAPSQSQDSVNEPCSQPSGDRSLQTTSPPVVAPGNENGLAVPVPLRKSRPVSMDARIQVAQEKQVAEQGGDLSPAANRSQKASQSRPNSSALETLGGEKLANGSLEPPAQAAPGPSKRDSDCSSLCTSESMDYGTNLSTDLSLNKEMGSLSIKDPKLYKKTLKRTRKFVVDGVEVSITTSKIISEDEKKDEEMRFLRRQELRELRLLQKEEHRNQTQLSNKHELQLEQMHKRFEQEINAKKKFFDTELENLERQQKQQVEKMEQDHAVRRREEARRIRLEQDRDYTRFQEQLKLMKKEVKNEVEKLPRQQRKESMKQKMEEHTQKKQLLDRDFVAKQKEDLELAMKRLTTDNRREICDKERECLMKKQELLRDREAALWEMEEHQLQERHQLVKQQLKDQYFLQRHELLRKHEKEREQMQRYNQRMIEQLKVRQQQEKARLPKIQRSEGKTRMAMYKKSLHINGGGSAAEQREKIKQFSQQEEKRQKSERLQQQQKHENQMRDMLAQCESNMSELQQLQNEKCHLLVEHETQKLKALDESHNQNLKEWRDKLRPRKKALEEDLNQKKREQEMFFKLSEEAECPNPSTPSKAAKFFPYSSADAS

[19] = molecular target: Serine/threonine-protein kinase 10 (Homo sapiens) (UniProt O94804); settings: at 10 µM
[20] = molecular target: Tyrosine-protein kinase Lck (Homo sapiens) (UniProt P06239); settings: at 1 µM
Chain of Tyrosine-protein kinase Lck (Homo sapiens) (P06239 2-509 limits assumed): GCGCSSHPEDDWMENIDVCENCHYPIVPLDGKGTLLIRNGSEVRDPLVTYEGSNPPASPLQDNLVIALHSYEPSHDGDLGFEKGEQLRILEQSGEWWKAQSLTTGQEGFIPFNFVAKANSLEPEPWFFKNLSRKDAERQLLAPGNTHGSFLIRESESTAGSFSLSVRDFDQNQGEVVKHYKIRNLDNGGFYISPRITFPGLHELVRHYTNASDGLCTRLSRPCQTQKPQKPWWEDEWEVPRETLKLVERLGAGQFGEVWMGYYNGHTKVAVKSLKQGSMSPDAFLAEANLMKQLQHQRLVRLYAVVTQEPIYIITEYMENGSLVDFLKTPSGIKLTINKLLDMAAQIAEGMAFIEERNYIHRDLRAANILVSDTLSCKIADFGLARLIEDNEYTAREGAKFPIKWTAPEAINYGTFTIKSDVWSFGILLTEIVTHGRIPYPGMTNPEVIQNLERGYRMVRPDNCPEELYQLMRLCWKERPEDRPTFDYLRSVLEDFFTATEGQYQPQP

| Structure (SMILES) | residual activity [1] [%] | residual activity [2] [%] | residual activity [3] [%] | residual activity [4] [%] | residual activity [5] [%] | residual activity [6] [%] | residual activity [7] [%] | residual activity [8] [%] | residual activity [9] [%] | residual activity [10] [%] | residual activity [11] [%] | residual activity [12] [%] | residual activity [13] [%] | residual activity [14] [%] | residual activity [15] [%] | residual activity [16] [%] | residual activity [17] [%] | residual activity [18] [%] | residual activity [19] [%] | residual activity [20] [%] |
| --- | --- | --- | --- | --- | --- | --- | --- | --- | --- | --- | --- | --- | --- | --- | --- | --- | --- | --- | --- | --- |
| O=C1NC(=O)/C(=C\c2ccc3nccnc3c2)S1 | 91 | 108 | 94 | 86 | 67 | 104 | 87 | 108 | 96 | 89 | 104 | 87 | 63 | 91 | 81 | 90 | 78 | 71 | 35 | 108 |
| O=C1NC(=O)c2cc(Nc3ccc(F)cc3)c(Nc3ccc(F)cc3)cc21 | 101 | 73 | 119 | 100 | 68 | 117 | 79 | 112 | 84 | – | – | 99 | 61 | 100 | 91 | 102 | 93 | 89 | 32 | 103 |
| Cc1ccc(S(=O)(=O)/C=C/C#N)cc1 | 102 | 99 | 103 | 109 | 105 | 115 | 96 | 107 | 112 | 74 | 84 | 101 | 95 | 92 | 92 | 94 | 100 | 109 | 108 | 96 |
| CCN(CC)C(=O)c1ccc(Nc2nc(OCC3CCCCC3)c3nc[nH]c3n2)cc1 | 2 | 3 | -1 | 7 | 1 | 44 | -11 | 44 | 0 | 5 | -4 | 33 | 3 | 39 | 10 | – | – | 45 | 13 | 10 |
| O=C1Nc2cc(Br)ccc2/C1=C1/Nc2ccccc2/C1=N\O | 9 | 68 | 58 | 20 | 21 | 93 | 85 | 79 | 89 | 38 | 16 | 3 | 2 | 33 | 49 | 99 | 81 | 72 | 69 | 2 |
| O=C1Nc2ccc(Br)cc2/C1=C\c1cc2c([nH]1)CCCC2 | – | 105 | 99 | 108 | 101 | 114 | 114 | 101 | – | – | – | 12 | 4 | – | – | 97 | 99 | 74 | 76 | – |
| N#CCCc1ccc2c(c1)-c1[nH]c3ccc([N+](=O)[O-])cc3c1CC(=O)N2 | 52 | – | – | – | 66 | – | – | – | – | 67 | 43 | 30 | 13 | – | – | – | – | 57 | 58 | 14 |
| CC(C)n1cnc2/c(=N/c3cccc(Cl)c3)nc(NCCO)[nH]c21 | 22 | 92 | 89 | 111 | 81 | 103 | 89 | 97 | 105 | 64 | 60 | 85 | 53 | 96 | 80 | 96 | 81 | 89 | 47 | 48 |
| N#Cc1cnc2cnc(NCc3cccnc3)cc2c1Nc1ccc(F)c(Cl)c1 | 48 | 96 | 94 | 82 | 81 | – | – | 95 | 97 | – | 80 | – | 76 | 42 | 27 | – | – | 96 | 93 | 68 |
| Oc1ccc(Nc2nc(-c3ccc(Cl)cc3)cs2)cc1 | 95 | 106 | 97 | 95 | 122 | 106 | 101 | 101 | 113 | 108 | 115 | 104 | 92 | 102 | 102 | 108 | – | 109 | 107 | 93 |
| COc1cc2ncnc(Nc3ccc(Oc4ccccc4)cc3)c2cc1OC | – | 118 | 148 | 93 | 113 | 106 | 110 | 121 | 98 | 83 | 148 | 49 | 7 | 78 | 34 | 102 | 93 | – | – | 0 |
| N#CC(C#N)=C(N)/C(C#N)=C/c1ccc(O)cc1 | – | – | – | – | – | – | 83 | – | – | 96 | 88 | – | 92 | – | – | – | – | 98 | 96 | – |
| CC(=O)c1ccc(N2CCOCC2)cc1O | 97 | 102 | 96 | 102 | 105 | 104 | 80 | 101 | 103 | 88 | 85 | 106 | 91 | 104 | 83 | 97 | – | 102 | 90 | – |
| c1ccc(-c2n[nH]cc2-c2ccnc3ccccc23)nc1 | 104 | 94 | 109 | – | – | – | – | 109 | 99 | 79 | 52 | 57 | 23 | 90 | 74 | 96 | 94 | 90 | 93 | 123 |

From ChEMBL document CHEMBL2218924, “A broad activity screen in support of a chemogenomic map for kinase signalling research and drug discovery” (Biochem J, 2013)
